Test results: ChEMBL document CHEMBL1961873, “Compounds: GSK PKIS; Assays: Nanosyn kinase panel” (2012)

Experiments:
[1] = target: T1, Mitogen-activated protein kinase 12 (Homo sapiens) (UniProt P53778); details: at 1 µM;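 note: values are averaged p38gamma kinase inhibition readings, compounds tested at 1 µM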
T1 sequence (whole entry): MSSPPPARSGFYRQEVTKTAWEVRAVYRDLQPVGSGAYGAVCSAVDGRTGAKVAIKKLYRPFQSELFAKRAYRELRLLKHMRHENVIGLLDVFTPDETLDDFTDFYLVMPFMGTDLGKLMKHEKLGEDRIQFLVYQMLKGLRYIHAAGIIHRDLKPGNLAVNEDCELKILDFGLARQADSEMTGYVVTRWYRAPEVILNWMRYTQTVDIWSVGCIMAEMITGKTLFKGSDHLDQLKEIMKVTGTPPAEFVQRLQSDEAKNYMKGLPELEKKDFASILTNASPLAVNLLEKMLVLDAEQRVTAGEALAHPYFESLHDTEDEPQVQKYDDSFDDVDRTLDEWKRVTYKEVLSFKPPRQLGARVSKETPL

[2] = target: SRSF protein kinase 1 (Homo sapiens) (UniProt Q96SB4); details: at 0.1 µM
[3] = target: SRSF protein kinase 1 (Homo sapiens) (UniProt Q96SB4); details: at 1 µM
[4] = target: Phosphatidylinositol 4,5-bisphosphate 3-kinase catalytic subunit alpha isoform (Homo sapiens) (UniProt P42336); details: at 0.1 µM
[5] = target: Phosphatidylinositol 4,5-bisphosphate 3-kinase catalytic subunit alpha isoform (Homo sapiens) (UniProt P42336); details: at 1 µM
[6] = target: T2, Phosphatidylinositol 4,5-bisphosphate 3-kinase catalytic subunit delta isoform (Homo sapiens) (UniProt O00329); details: at 0.1 µM
T2 sequence (whole entry): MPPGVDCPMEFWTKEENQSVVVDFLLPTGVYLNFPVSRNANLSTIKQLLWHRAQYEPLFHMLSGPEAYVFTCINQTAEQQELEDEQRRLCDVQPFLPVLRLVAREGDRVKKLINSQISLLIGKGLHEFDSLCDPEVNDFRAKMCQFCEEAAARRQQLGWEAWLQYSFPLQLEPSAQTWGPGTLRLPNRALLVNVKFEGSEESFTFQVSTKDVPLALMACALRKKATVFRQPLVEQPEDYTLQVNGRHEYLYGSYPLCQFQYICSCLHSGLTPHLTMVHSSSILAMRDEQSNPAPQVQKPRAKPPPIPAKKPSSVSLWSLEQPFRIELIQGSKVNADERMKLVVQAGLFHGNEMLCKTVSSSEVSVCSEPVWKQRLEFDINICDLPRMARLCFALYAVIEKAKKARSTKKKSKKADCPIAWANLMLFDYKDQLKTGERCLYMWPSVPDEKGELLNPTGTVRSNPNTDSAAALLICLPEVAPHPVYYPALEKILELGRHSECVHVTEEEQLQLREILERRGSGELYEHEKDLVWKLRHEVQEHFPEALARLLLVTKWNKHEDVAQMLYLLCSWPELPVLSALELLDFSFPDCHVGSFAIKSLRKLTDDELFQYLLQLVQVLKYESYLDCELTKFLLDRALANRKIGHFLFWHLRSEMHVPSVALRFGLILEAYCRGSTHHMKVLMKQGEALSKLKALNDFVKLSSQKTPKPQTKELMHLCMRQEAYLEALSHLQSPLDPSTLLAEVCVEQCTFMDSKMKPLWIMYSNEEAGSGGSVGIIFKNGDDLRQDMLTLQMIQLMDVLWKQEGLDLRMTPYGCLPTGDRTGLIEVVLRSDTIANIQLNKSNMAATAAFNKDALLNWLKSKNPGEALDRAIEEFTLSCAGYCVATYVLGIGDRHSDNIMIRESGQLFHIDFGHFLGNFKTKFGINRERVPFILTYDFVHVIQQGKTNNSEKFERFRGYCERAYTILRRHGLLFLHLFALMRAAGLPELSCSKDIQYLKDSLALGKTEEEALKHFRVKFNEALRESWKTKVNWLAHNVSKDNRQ

[7] = target: T2, Phosphatidylinositol 4,5-bisphosphate 3-kinase catalytic subunit delta isoform (Homo sapiens); details: at 1 µM
[8] = target: Phosphatidylinositol 4-kinase beta (Homo sapiens) (UniProt Q9UBF8); details: at 0.1 µM
[9] = target: Phosphatidylinositol 4-kinase beta (Homo sapiens) (UniProt Q9UBF8); details: at 1 µM
[10] = target: Sphingosine kinase 1 (Homo sapiens) (UniProt Q9NYA1); details: at 0.1 µM
[11] = target: Sphingosine kinase 1 (Homo sapiens) (UniProt Q9NYA1); details: at 1 µM
[12] = target: T3, Sphingosine kinase 2 (Homo sapiens) (UniProt Q9NRA0); details: at 0.1 µM
T3 sequence (whole entry): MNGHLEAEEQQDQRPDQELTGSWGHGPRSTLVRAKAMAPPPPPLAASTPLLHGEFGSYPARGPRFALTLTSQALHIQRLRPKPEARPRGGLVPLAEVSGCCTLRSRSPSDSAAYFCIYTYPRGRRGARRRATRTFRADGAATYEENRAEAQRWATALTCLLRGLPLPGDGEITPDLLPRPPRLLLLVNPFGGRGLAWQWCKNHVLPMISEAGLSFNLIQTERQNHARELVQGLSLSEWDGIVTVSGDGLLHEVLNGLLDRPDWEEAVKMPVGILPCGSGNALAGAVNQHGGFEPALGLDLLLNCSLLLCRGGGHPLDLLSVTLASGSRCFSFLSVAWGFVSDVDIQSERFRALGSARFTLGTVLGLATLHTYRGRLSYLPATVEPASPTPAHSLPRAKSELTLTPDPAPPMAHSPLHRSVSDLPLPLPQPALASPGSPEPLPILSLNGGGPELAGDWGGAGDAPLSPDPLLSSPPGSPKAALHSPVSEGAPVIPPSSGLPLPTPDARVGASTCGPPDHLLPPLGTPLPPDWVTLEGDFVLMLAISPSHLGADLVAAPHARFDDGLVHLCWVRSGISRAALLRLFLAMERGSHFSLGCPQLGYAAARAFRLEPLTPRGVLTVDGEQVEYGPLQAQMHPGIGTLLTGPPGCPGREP

[13] = target: T3, Sphingosine kinase 2 (Homo sapiens); details: at 1 µM
[14] = target: Casein kinase II subunit alpha (Homo sapiens) (UniProt P68400); details: at 0.1 µM
[15] = target: Casein kinase II subunit alpha (Homo sapiens) (UniProt P68400); details: at 1 µM
[16] = target: T4, Inhibitor of nuclear factor kappa-B kinase subunit alpha (Homo sapiens) (UniProt O15111); details: at 0.1 µM
T4 sequence (whole entry): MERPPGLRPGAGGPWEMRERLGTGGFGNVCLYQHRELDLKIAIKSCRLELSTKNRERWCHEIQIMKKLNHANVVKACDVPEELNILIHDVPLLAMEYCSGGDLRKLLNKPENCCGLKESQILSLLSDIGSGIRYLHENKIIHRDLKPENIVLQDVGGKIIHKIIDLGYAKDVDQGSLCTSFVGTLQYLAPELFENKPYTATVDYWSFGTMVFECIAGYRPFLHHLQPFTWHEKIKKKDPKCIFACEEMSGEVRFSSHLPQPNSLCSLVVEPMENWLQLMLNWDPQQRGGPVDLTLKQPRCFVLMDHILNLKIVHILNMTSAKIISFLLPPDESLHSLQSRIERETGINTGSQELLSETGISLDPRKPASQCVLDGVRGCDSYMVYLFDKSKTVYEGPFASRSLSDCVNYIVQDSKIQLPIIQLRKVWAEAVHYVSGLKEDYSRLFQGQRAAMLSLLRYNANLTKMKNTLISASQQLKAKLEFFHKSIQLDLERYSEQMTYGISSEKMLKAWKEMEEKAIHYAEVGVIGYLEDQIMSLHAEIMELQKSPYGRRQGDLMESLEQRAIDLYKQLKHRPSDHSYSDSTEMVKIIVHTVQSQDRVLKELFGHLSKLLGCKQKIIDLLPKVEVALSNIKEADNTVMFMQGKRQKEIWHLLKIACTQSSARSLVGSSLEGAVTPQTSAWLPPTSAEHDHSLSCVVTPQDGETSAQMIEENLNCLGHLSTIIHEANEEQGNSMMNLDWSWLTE

[17] = target: T4, Inhibitor of nuclear factor kappa-B kinase subunit alpha (Homo sapiens); details: at 1 µM
[18] = target: T5, Inhibitor of nuclear factor kappa-B kinase subunit beta (Homo sapiens) (UniProt O14920); details: at 0.1 µM
T5 sequence (whole entry): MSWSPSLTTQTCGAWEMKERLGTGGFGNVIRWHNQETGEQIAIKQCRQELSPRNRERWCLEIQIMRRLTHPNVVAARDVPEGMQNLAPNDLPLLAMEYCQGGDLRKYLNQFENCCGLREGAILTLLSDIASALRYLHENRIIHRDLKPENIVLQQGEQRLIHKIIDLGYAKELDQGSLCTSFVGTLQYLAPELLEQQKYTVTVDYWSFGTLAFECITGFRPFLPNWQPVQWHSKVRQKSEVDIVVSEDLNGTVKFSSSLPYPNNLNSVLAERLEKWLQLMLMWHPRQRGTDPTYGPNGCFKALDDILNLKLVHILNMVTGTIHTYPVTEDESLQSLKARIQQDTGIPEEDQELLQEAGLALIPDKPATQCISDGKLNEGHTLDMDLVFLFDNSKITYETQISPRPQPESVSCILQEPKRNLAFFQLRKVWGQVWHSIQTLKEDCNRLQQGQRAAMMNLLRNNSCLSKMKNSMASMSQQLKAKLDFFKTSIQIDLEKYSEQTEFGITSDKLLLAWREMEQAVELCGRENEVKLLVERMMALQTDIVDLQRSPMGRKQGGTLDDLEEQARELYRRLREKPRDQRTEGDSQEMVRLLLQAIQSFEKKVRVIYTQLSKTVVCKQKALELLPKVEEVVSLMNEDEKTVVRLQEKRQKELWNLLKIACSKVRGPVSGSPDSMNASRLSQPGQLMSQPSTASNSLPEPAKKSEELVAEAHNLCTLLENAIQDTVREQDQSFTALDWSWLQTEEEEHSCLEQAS

[19] = target: T5, Inhibitor of nuclear factor kappa-B kinase subunit beta (Homo sapiens); details: at 1 µM
[20] = target: T6, Inhibitor of nuclear factor kappa-B kinase subunit epsilon (Homo sapiens) (UniProt Q14164); details: at 0.1 µM;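 note: mean inhibition of IKKε reported, from the GSK PKIS dataset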
T6 sequence (whole entry): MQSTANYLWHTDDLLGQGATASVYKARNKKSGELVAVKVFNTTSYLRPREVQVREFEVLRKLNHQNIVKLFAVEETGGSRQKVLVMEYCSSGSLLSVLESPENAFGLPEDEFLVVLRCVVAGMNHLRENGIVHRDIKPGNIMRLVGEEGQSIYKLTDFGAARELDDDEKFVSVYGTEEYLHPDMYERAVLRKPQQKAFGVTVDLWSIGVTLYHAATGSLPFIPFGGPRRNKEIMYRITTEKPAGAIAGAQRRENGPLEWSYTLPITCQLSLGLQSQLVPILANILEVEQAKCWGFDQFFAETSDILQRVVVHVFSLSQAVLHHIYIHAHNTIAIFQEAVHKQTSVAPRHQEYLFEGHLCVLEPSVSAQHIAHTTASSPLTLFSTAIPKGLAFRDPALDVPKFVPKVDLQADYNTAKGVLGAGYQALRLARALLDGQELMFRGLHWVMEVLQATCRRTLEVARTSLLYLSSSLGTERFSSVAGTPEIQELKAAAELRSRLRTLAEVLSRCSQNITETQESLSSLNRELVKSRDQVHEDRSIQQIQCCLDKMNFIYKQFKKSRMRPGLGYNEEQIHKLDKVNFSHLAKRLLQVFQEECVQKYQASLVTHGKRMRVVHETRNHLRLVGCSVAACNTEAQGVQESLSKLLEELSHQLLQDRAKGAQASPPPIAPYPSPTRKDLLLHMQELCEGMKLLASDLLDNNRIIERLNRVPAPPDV

Sequence of Phosphatidylinositol 4,5-bisphosphate 3-kinase catalytic subunit alpha isoform (Homo sapiens) (P42336 whole entry, canonical isoform): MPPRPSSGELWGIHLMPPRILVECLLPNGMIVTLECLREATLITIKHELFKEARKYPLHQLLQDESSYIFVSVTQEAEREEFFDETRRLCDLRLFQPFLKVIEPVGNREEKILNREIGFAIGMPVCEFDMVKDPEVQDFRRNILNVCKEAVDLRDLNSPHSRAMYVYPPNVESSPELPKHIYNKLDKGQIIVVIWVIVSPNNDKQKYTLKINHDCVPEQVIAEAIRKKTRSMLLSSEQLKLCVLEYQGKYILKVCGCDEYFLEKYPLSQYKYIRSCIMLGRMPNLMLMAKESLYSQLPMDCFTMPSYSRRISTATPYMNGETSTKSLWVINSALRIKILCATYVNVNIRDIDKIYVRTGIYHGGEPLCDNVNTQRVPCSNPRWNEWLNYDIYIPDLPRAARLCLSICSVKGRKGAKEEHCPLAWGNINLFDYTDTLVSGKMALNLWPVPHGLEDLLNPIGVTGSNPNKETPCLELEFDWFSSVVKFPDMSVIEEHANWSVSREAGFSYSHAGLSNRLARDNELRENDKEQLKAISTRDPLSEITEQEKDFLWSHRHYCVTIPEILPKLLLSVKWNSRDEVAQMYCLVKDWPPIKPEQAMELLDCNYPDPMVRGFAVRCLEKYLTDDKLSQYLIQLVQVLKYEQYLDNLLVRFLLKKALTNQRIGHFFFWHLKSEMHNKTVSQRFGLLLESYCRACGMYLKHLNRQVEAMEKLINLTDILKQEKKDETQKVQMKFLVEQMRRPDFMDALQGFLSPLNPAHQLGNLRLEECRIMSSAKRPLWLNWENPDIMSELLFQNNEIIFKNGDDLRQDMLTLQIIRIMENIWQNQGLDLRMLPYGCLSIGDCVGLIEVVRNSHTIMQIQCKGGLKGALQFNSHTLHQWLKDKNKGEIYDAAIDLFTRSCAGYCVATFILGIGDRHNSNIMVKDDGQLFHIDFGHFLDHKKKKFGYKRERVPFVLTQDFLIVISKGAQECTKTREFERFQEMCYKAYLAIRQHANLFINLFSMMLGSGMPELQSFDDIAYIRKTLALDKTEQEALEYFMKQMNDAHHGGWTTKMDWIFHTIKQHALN
Sequence of Sphingosine kinase 1 (Homo sapiens) (Q9NYA1 whole entry): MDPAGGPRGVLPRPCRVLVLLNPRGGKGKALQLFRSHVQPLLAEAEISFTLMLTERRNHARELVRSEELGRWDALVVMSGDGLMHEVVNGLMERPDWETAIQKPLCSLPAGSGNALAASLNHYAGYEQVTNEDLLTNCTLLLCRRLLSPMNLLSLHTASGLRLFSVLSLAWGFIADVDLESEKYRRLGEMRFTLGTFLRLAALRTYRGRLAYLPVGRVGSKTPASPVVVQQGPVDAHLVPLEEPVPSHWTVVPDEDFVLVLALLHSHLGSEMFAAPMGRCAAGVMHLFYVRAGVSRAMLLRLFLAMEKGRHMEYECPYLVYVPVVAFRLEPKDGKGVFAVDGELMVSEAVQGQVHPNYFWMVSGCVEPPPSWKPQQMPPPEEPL
Sequence of Phosphatidylinositol 4-kinase beta (Homo sapiens) (Q9UBF8 2-816 limits assumed): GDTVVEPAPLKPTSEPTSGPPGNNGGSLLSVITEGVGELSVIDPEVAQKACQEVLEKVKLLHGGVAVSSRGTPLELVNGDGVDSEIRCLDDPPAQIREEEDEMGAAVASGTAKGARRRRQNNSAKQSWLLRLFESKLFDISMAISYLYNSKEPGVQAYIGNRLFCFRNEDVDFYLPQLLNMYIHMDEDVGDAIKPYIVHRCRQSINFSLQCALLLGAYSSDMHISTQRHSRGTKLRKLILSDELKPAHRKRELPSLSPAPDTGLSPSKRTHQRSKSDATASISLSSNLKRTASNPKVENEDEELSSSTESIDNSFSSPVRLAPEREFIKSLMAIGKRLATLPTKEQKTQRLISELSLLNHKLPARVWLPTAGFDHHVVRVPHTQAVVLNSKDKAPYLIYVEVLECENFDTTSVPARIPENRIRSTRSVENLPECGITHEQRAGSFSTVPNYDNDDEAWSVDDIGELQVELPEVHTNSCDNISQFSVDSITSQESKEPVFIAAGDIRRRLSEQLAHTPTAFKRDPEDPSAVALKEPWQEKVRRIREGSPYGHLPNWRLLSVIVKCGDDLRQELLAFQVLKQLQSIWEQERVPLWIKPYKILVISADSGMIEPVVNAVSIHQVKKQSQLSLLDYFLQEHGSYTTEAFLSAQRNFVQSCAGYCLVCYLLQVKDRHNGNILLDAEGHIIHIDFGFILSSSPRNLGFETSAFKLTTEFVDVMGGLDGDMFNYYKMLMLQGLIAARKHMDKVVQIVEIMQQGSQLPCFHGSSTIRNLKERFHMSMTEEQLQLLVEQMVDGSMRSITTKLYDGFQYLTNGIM
Sequence of Casein kinase II subunit alpha (Homo sapiens) (P68400 whole entry, looked up): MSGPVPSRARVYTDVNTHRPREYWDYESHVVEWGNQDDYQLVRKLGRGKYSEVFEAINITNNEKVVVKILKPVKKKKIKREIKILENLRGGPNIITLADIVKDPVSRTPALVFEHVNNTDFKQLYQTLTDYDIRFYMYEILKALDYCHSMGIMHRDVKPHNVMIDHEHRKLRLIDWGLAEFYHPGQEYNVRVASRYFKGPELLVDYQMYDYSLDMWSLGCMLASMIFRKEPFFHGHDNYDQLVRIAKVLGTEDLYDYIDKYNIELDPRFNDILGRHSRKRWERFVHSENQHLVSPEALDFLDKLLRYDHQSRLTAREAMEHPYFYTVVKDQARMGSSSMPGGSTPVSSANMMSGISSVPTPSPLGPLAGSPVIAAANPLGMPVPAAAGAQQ
Sequence of SRSF protein kinase 1 (Homo sapiens) (Q96SB4 whole entry, canonical isoform): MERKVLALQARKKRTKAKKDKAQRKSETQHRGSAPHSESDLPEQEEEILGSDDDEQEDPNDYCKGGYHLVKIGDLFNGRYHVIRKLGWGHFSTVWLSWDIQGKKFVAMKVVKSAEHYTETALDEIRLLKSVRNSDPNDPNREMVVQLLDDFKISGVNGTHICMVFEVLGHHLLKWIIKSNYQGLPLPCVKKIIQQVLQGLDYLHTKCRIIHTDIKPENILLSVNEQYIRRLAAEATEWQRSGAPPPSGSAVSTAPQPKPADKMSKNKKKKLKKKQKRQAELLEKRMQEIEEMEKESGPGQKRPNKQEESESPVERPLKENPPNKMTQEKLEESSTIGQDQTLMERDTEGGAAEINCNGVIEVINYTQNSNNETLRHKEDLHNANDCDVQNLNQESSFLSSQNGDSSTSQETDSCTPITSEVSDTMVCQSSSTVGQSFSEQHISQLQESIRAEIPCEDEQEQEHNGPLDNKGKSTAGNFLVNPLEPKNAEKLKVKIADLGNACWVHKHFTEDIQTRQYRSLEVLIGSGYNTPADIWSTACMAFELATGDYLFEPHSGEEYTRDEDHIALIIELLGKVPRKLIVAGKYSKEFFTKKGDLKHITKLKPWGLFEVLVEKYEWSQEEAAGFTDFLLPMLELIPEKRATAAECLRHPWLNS

Structure (SMILES)	inhibition [1]	inhibition [2]	inhibition [3]	inhibition [4]	inhibition [5]	inhibition [6]	inhibition [7]	inhibition [8]	inhibition [9]	inhibition [10]	inhibition [11]	inhibition [12]	inhibition [13]	inhibition [14]	inhibition [15]	inhibition [16]	inhibition [17]	inhibition [18]	inhibition [19]	inhibition [20]
Cc1cc(Cl)cc2c1NC(=O)C2=NNc1ccc(S(N)(=O)=O)cc1	2.01%	-1.22%	1.09%	0.48%	1.85%	0.72%	4.67%	-5.44%	3.24%	0.93%	-2.79%	-0.11%	-2.78%	3.02%	8.79%	1.51%	10.1%	8.97%	7.33%	6.15%
Nc1nccc(-c2c(-c3ccc(F)cc3)nn3cc(C(F)(F)F)ccc23)n1	1.01%	-0.96%	-1.1%	0.15%	0.75%	0.55%	0.3%	-4.79%	-4.51%	4.09%	11.1%	-0.68%	0%	15.6%	2.55%	-2.07%	-2.01%	1.03%	0.86%	1.65%
COC(=O)c1ccc2c(c1)C(=Cc1cc(Br)c(O)c(Br)c1)C(=O)N2	7.78%	-4.19%	-1.41%	20.2%	71.1%	-9.64%	-7.81%	43.6%	87.4%	1.25%	-3.43%	-0.52%	-0.45%	14.7%	47%	5.93%	3%	6.94%	8.75%	7.2%
C[C@@H](Oc1cc(-n2cnc3ccc(OCC4CCN(C)CC4)cc32)sc1C(N)=O)c1ccccc1C(F)(F)F	-2.08%	-0.56%	1.16%	-1.6%	13.3%	2.19%	55.9%	6.54%	0.1%	0.59%	1.96%	-2.47%	-0.08%	6.68%	7.31%	-3.27%	-3.79%	-5.4%	-3.39%	-3.26%
